Measured values from publication PMC8769072, “Proteome‐scale mapping of binding sites in the unstructured regions of the human proteome” (Molecular Systems Biology, 2022).

Target: AP2B1 700-937, P63010
Sequence (P63010 700-937): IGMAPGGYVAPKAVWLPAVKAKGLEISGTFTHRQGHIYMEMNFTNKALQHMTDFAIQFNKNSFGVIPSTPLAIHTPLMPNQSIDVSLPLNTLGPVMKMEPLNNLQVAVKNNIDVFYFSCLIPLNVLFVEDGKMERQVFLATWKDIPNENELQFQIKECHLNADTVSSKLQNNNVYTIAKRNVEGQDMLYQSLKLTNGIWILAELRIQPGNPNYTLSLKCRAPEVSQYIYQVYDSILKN

Question: How did the “selected by phage display” value turn out when MQIPQAPWPVVWAVLQ [PDCD1, Q15116] was run?
Answer: confidence 4 (active)

Target: CALM1 2-149, P0DP23

Question: WKTLKERESILKLLDG [TADA3, O75528] was tested. Which “selected by phage display” value did it give?
Answer: confidence 3 (active)

Question: With AVPSNASWEQAMKMVV [PRPF40B, Q6NWY9] as the binder, how does the “selected by phage display” value read?
Answer: confidence 2 (active)

Question: For LWLALRETVYDPSLPA [DISP2, A7MBM2], which “selected by phage display” value is on record?
Answer: confidence 3 (active)

Question: GTHWRVLGLALLSVGV [CD3E, P07766] was tested. Which “selected by phage display” value did it give?
Answer: confidence 3 (active)

Question: For SISSQVSSAVMKSLLA [IL16, Q14005], which “selected by phage display” value is on record?
Answer: confidence 2 (active)

Question: With AWKTALLANVGTISAI [PERM1, Q5SV97] as the binder, how does the “selected by phage display” value read?
Answer: confidence 2 (active)

Question: Which “selected by phage display” value does the source give for KWPSLATLAATPISSS [AGAP7P, Q5VUJ5] here?
Answer: confidence 3 (active)

Question: Which “selected by phage display” value does the source give for VTAGWTWPALRTLSSL [NFKBIE, O00221] here?
Answer: confidence 2 (active)

Question: For WNLLQQQTTTTSSKNL [KRT4, P19013], which “selected by phage display” value is on record?
Answer: confidence 3 (active)

Question: With WPLLRKQLEGRLALPS [SPATA31A6, Q5VVP1] as the binder, how does the “selected by phage display” value read?
Answer: confidence 2 (active)

Question: STWGTVKDSLKALSSA [SRARP, Q8NEQ6] was tested. Which “selected by phage display” value did it give?
Answer: confidence 2 (active)

Question: Which “selected by phage display” value does the source give for DRSWHQMVVRALSSQE [HSH2D, Q96JZ2] here?
Answer: confidence 2 (active)

Question: SFWLFRVSPTTFPFLY [ATP8B3, O60423] was tested. Which “selected by phage display” value did it give?
Answer: confidence 2 (active)

Question: With TNWTLLKSDMNKPHLI [TTLL6, Q8N841] as the binder, how does the “selected by phage display” value read?
Answer: confidence 2 (active)

Question: With WQRLQSNPHLKEGSVT [ACY1, Q03154] as the binder, how does the “selected by phage display” value read?
Answer: confidence 2 (active)

Question: AWKSLTDKVQEARSNA [KMT2A, Q03164] was tested. Which “selected by phage display” value did it give?
Answer: confidence 2 (active)

Question: SIPRSWPSAHSVSNIL [PAX1, P15863] was tested. Which “selected by phage display” value did it give?
Answer: confidence 2 (active)

Question: With EISNRWKLAQVQVQKD [EXOSC10, Q01780] as the binder, how does the “selected by phage display” value read?
Answer: confidence 2 (active)

Question: Which “selected by phage display” value does the source give for LWPVLRSDAFSGLTAL [FIGN, Q5HY92] here?
Answer: confidence 3 (active)

Question: AQDFFQRWKQLSLPQQ [AP2A1, O95782] was tested. Which “selected by phage display” value did it give?
Answer: confidence 2 (active)

Question: Which “selected by phage display” value does the source give for MMLSEQAQKWFPTHVQ [RAB11FIP2, Q7L804] here?
Answer: confidence 2 (active)

Question: Which “selected by phage display” value does the source give for GGLLHWERLLGGLGGE [NCKAP5L, Q9HCH0] here?
Answer: confidence 2 (active)

Question: With AWSDVVGRRSSLLAAI [MFSD9, Q8NBP5] as the binder, how does the “selected by phage display” value read?
Answer: confidence 2 (active)

Question: How did the “selected by phage display” value turn out when DWSNLVDAAKAYEVQR [SIPA1L1, O43166] was run?
Answer: confidence 3 (active)

Question: For MAAWKSWTALRLAATV [TMX3, Q96JJ7], which “selected by phage display” value is on record?
Answer: confidence 2 (active)

Question: For PYPKWNSVFDQLTQVV [MAP2K4, P45985], which “selected by phage display” value is on record?
Answer: confidence 3 (active)

Question: For EVAFGKEGLWKLLGGF [GNL3, Q9BVP2], which “selected by phage display” value is on record?
Answer: confidence 2 (active)

Target: CEP55 160-217, Q53EZ4
Sequence (Q53EZ4 160-217): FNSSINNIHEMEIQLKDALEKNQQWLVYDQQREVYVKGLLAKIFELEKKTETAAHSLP

Question: For PPSQSYGGGPAQVPLP [ANXA7, P20073], which “selected by phage display” value is on record?
Answer: confidence 2 (active)

Question: With PPATSYAPSDVPSGVA [MALL, Q13021] as the binder, how does the “selected by phage display” value read?
Answer: confidence 2 (active)

Question: Which “selected by phage display” value does the source give for GPPSLNYIPPVLQLSG [TEX14, Q8IWB6] here?
Answer: confidence 2 (active)

Question: For PPFTDYRQPPLDYRQP [MAGI2, Q86UL8], which “selected by phage display” value is on record?
Answer: confidence 3 (active)

Question: Which “selected by phage display” value does the source give for AREPPADVWTPPARAS [TRIM25, Q14258] here?
Answer: confidence 2 (active)

Question: Which “selected by phage display” value does the source give for PPAAVYYAPAGPTSAQ [AKNA, Q7Z591] here?
Answer: confidence 3 (active)

Question: For WSYLMHFLFDHSNLGS [OR52I1, Q8NGK6], which “selected by phage display” value is on record?
Answer: confidence 2 (active)

Question: For DAKAPPTAAYAGAAPA [CEBPB, P17676], which “selected by phage display” value is on record?
Answer: confidence 4 (active)

Question: For MAVGPPDAPVGGPLTF [INO80E, Q8NBZ0], which “selected by phage display” value is on record?
Answer: confidence 2 (active)

Question: For PPSADYSTPPHRTVPE [BAHD1, Q8TBE0], which “selected by phage display” value is on record?
Answer: confidence 3 (active)

Question: PQSPPASMYGSTGSLL [PSD, A5PKW4] was tested. Which “selected by phage display” value did it give?
Answer: confidence 2 (active)

Question: With SNWSPLGPPSSPYGAA [MAML3, Q96JK9] as the binder, how does the “selected by phage display” value read?
Answer: confidence 2 (active)

Target: CLTC 1-364, Q00610
Sequence (Q00610 1-364): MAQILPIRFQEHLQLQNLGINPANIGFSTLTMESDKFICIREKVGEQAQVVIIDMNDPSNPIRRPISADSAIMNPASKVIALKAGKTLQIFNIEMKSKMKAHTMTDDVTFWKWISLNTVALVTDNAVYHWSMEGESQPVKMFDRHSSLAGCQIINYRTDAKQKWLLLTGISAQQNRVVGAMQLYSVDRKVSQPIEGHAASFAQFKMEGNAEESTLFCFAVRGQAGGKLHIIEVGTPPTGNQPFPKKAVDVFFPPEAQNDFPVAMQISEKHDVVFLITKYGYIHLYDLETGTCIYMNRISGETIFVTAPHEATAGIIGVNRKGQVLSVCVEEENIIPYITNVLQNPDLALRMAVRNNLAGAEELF

Question: GQVQVADLLGINGTGE [CCDC141, Q6ZP82] was tested. Which “selected by phage display” value did it give?
Answer: confidence 2 (active)

Question: SADLIQFEERPQEPSE [MARF1, Q9Y4F3] was tested. Which “selected by phage display” value did it give?
Answer: confidence 3 (active)

Question: SLISWDEPGVDFYSKP [PIK3C2B, O00750] was tested. Which “selected by phage display” value did it give?
Answer: confidence 4 (active)

Question: How did the “selected by phage display” value turn out when LPLIDFADTPEAHVAV [GTSE1, Q9NYZ3] was run?
Answer: confidence 3 (active)

Question: For ANTLPVSGNLIDLYGN [MITF, O75030], which “selected by phage display” value is on record?
Answer: confidence 3 (active)

Question: How did the “selected by phage display” value turn out when GLLLMEEEGHSDLISF [TMEM94, Q12767] was run?
Answer: confidence 4 (active)

Question: Which “selected by phage display” value does the source give for VGSLIDFGPEAPTSSP [KIAA0513, O60268] here?
Answer: confidence 3 (active)

Question: DLLSGDLIFLGSDSHP [GJB5, O95377] was tested. Which “selected by phage display” value did it give?
Answer: confidence 3 (active)

Question: EHNLITWTDGPPPVQF [MAU2, Q9Y6X3] was tested. Which “selected by phage display” value did it give?
Answer: confidence 4 (active)

Question: With PVSSLAEPDLINFMDF [DENND4C, Q5VZ89] as the binder, how does the “selected by phage display” value read?
Answer: confidence 2 (active)

Target: CRK 124-198, P46108
Sequence (P46108 124-198): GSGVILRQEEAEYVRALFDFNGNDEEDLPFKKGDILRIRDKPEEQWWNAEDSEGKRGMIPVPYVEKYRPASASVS

Question: How did the “selected by phage display” value turn out when NLPPPLPPKKYAITSV [USP53, Q70EK8] was run?
Answer: confidence 2 (active)

Question: NSTSRPTLPVKSLAQR [SZRD1, Q7Z422] was tested. Which “selected by phage display” value did it give?
Answer: confidence 2 (active)

Question: With PPPLPPKPRISSYPED [MAP4K5, Q9Y4K4] as the binder, how does the “selected by phage display” value read?
Answer: confidence 2 (active)

Question: PALPSKLLSSGSAKAD [IL17RD, Q8NFM7] was tested. Which “selected by phage display” value did it give?
Answer: confidence 3 (active)

Question: With QVPSLPLKDSQELTAS [ZKSCAN5, Q9Y2L8] as the binder, how does the “selected by phage display” value read?
Answer: confidence 4 (active)

Question: Which “selected by phage display” value does the source give for APSLPGKGSGASVALM [ZNF469, Q96JG9] here?
Answer: confidence 3 (active)

Question: With TNLPDVPNKSAPSPTS [ZNF462, Q96JM2] as the binder, how does the “selected by phage display” value read?
Answer: confidence 2 (active)

Question: How did the “selected by phage display” value turn out when PPVPPKSEAVREEARL [GAREM1, Q9H706] was run?
Answer: confidence 4 (active)

Question: KEPPAKVPEVPKKIVV [TTN, Q8WZ42] was tested. Which “selected by phage display” value did it give?
Answer: confidence 3 (active)

Question: How did the “selected by phage display” value turn out when LSIPVTSEPPALPPKP [DOCK4, Q8N1I0] was run?
Answer: confidence 2 (active)

Question: Which “selected by phage display” value does the source give for PTPVLMNQPPQIAPKR [EIF4G1, Q04637] here?
Answer: confidence 3 (active)

Question: For LSETVTKPPLPQKNTA [NSUN7, Q8NE18], which “selected by phage display” value is on record?
Answer: confidence 3 (active)
